ADAM17 inh – inhibits human ADAM17; recombinant ADAM17, EDANS/DABCYL FRET peptide cleavage; P78536; inhibition, % at 6.95 µM; 0.83% of 370,000 active; AID 720648;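 active = inhibition above the mean of compounds lying between control limits plus 3 SD, set per campaign, cut at about 8.5% in these data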;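 note: 0% = DMSO-only wells as the low control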
GRIN3A LBD mod – modulates the human NR3A ligand-binding domain. Tm shift relative to glycine control, % at 25 µM. NR3A LBD differential scanning fluorimetry, Tm shift; 0% = protein alone, 100% = glycine-bound protein. 2.5% of 340,000 active;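 active = melting temperature shift of at least 10% of the positive control shift, at one fixed dose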
ADAM10 inh – inhibitors of human ADAM10. O14672. recombinant ADAM10, EDANS/DABCYL FRET peptide cleavage, 3 h. inhibition, % at 7 µM. 0.62% of 370,000 active;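 active = inhibition above a per-campaign cutoff equal to the mean of compounds falling between control-based bounds plus 3 SD, cut at about 20% in these data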;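 note: 0% = DMSO wells while the 100% control is not disclosed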
Target sequence (O14672 214-748 limits assumed): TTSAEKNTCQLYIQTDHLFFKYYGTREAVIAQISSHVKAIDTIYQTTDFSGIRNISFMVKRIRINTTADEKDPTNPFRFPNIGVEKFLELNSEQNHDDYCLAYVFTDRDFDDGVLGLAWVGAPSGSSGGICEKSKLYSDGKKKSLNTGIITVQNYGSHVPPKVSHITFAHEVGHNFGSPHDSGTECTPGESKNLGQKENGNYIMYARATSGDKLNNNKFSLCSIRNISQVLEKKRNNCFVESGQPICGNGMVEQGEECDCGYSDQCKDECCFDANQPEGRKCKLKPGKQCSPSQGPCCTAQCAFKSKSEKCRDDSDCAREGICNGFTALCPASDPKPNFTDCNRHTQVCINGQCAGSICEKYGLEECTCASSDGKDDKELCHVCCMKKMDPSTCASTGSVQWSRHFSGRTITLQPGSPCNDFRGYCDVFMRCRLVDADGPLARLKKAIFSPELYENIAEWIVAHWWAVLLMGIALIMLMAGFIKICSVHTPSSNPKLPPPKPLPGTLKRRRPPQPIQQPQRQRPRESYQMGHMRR
FAS-TE inh – blocks the thioesterase domain of human fatty acid synthase; inhibition, % at 15 µM; 0.67% of 360,000 active; recombinant FAS-TE, OMFH fluorogenic substrate, fluorescence endpoint; P49327;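 active = compounds whose normalised, plate-corrected inhibition of enzyme fluorescence in the single-dose primary screen is 50% or more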;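 note: 0% = DMSO with enzyme and 100% = substrate without enzyme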
HGIII-sPLA2 inh – Blocks human group III sPLA2 activity; QFRET BODIPY PC-A2 liposome hydrolysis, fluorescence; 0.56% of 370,000 active; inhibition, % at 12.2 µM;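 active = inhibition above mean plus 3 SD of compounds lying within the high and low control bounds, cut at about 19% in these data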;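 note: 0% = median of test compound wells and 100% = no enzyme DMSO wells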
An asterisk follows results filed as active; i = inactive; . = no result shown. Compounds with a hit are over-represented: about 4.3% of the library has one in this group of screens.

SMILES	ADAM17 inh	GRIN3A LBD mod	ADAM10 inh	FAS-TE inh	HGIII-sPLA2 inh
Cc1ccc(C(=O)NC(=S)NNC(=O)c2ccccc2[N+](=O)[O-])cc1	-1.8	-7.0	-0.8	-5.9	0.1
COc1ccc(NC(=O)COC(=O)CCCc2c[nH]c3ccccc23)cc1	1.8	21.2*	1.7	0.4	-62.5
Cc1[nH]c2ccccc2c1C(=O)C(=O)N1CCN(c2ccccc2Cl)CC1	-0.4	-6.5	-3.0	24.7	-8.8
O=C(CN1C(=O)C(=O)N(CCC2=CCCCC2)C1=O)c1c[nH]c2ccccc12	5.5	29.8*	6.9	17.8	-20.5
O=c1nc(Nc2ccc(Br)cc2)sc2ccc([N+](=O)[O-])cc12	3.7	13.4*	1.0	6.7	-7.7
COc1cc(C(=O)Nc2ccc(S(=O)(=O)NC(C)(C)C)cc2)cc(OC)c1OC	3.1	1.7	1.5	1.8	-20.1
Cc1cc(C(=O)N/N=C/c2ccc(-c3cccc(Cl)c3)o2)n[nH]1	-109.0	16.2*	-485.2	9.2	-7.2
CN(C)CCNC=C(C(=O)Nc1ccc(Cl)cc1Cl)C(=O)Nc1ccc(Cl)cc1Cl	1.7	12.9*	1.4	5.4	-8.4
Cc1ccc(Cn2cc(CN(C(C)(C)C)S(=O)(=O)c3ccccc3Br)nn2)cc1	4.7	.	9.8	.	-9.5
C(=N/N1CCN(c2ccccc2)CC1)/c1ccco1	-1.5	.	0.6	.	-0.1
CC(=O)Nc1ccc(NC(=O)c2ccc(NS(=O)(=O)c3cccc4cccnc34)cc2)cc1	3.6	18.5*	2.9	-1.5	-9.1
CN(CCc1ccccc1)C(C(=O)Nc1ccc2c(c1)OCCO2)c1ccnc2ccccc12 (configuration not stated)	2.5	.	4.2	25.7	-20.1
Cc1ccc2[nH]c(=O)c(CN(CC3CCCO3)C(=S)NCc3ccco3)cc2c1 (configuration not stated)	-4.1	13.1*	-15.6	-0.6	-8.0
COc1ccc(C(=O)/C=C/c2cn(CC(O)CN3CCOCC3)c3ccccc23)cc1 (configuration not stated)	.	-0.6	.	-5.4	.
CNC(=S)Nc1ccc(-c2nc3ccc(C)cc3s2)cc1	-208.3	28.3*	i	4.8	-19.6
COc1ccc(COC(=O)c2cccc(S(=O)(=O)N3CCCC3)c2)cc1F	4.5	15.0*	0.3	17.5	-15.6
COc1cc([N+](=O)[O-])ccc1NC(=O)CCCOc1ccc(C)cc1	-0.5	-6.8	5.9	31.1	-0.8
O=C(N/N=C/c1c[nH]c2ccccc12)c1sc2ccccc2c1Cl	0.7	34.5*	2.7	14.0	-15.1
CS(=O)(=O)N(CC(=O)N/N=C/c1cccc2c1OCCO2)c1ccccc1Br	-35.5	0.8	-128.1	6.4	-34.4
COC(=O)Cn1c(=NC(=O)c2cc(-c3cccs3)nc3ccccc23)sc2cc(S(N)(=O)=O)ccc21	-151.3	15.9*	-356.6	19.9	-3.1
COc1ccc(NC(=O)CCC(=O)NCCO)cc1	-0.3	-0.4	0.1	-0.7	0.8
O=C1CCC[C@H]2C[C@H](NCc3ccc(F)cc3F)CC[C@]23CCCN13	-5.4	.	-5.0	.	5.9
Cc1cccc(NC(=S)N/N=C/c2c[nH]c3ccccc23)c1	3.2	33.1*	5.7	24.0	3.4
Cn1cnc([N+](=O)[O-])c1S(=O)(=O)Oc1ccc(Cl)cc1	-3.9	-0.2	-20.9	52.3*	12.7
CC(C)CC(=O)NC(=S)Nc1nc(-c2ccc(Cl)cc2)cs1	-3.0	29.7*	1.9	16.0	3.1
SMILES	ADAM17 inh	GRIN3A LBD mod	ADAM10 inh	FAS-TE inh	HGIII-sPLA2 inh
N#Cc1c(N)nc2c3c(sc(=N)c2c1N)NC(=O)CC3c1ccccc1 (configuration not stated)	-10.2	-3.2	-39.5	-8.8	-1.3
COc1cc([N+](=O)[O-])cc(/C=N/NC(=O)C(C)Nc2cccc3ccccc23)c1O (configuration not stated)	-6.8	5.9	-29.9	8.2	1.4
CCCC(=O)Nc1ccc(C(=O)Nc2nnc(COC)s2)cc1	0.3	-26.5	4.8	-7.5	1.3
Cc1ccc(CNC2CCC23CCC(c2ccccc2)CC3)o1 (configuration not stated)	0.9	.	1.4	.	2.6
COc1ccc(C(=O)Nc2ccc(S(=O)(=O)N3CCCC3)cc2)cc1[N+](=O)[O-]	1.0	41.0*	5.0	15.3	-9.2
CCN(CC)c1ccc(C=Nn2c(-c3ccc(F)cc3)n[nH]c2=S)c(O)c1	2.1	.	-5.5	.	-8.1
O=C(CCc1nc2cccnc2n1Cc1ccccc1)NCCc1ccc(Cl)cc1	-2.1	11.0*	3.4	8.1	-6.0
O=C(OC12CCCN(C1)/C(=C/c1cccnc1)C2)C1CCCCC1 (configuration not stated)	-0.5	.	-4.2	.	3.9
COc1cccc(/C=C/C(=O)c2cccc([N+](=O)[O-])c2)c1	0.1	-4.8	5.0	9.5	-2.3
O=[N+]([O-])c1ccc2nc(-c3ccncc3)[nH]c2c1	-1.4	1.2	3.0	8.3	0.7
COc1ccc(NC(=O)c2cc(-c3ccc(C)cc3O)n[nH]2)c(OC)c1	-2.0	37.5*	-0.3	-0.6	-38.0
C=CCN1C(=O)c2n[nH]c(COC)c2C1c1ccc(C)cc1 (configuration not stated)	-0.8	.	1.4	.	11.7
O=C(CSc1ccc(C(F)(F)F)cc1[N+](=O)[O-])Nc1ccc2ccccc2c1	-0.5	34.5*	-4.8	-49.8	4.5
NS(=O)(=O)c1ccc(NC(=S)Nc2ccc(OCc3ccccc3)cc2)cc1	-1.9	12.3*	0.5	-1.8	3.6
Cc1sc2ncnc(N/N=C/c3cccc(O)c3)c2c1C	0.5	13.4*	1.3	9.7	-24.1
O=C(Nc1ccccc1Cl)c1ccccc1Oc1ccc(C(F)(F)F)cc1[N+](=O)[O-]	4.0	11.8*	13.9	26.2	-3.0
COc1ccc(C2CC(=O)C(c3cccc(F)c3)=CN2Cc2ccccc2)cc1 (configuration not stated)	1.4	.	3.5	.	-5.7
Cc1ccc(NC(=O)CN2C(=O)CCS(=O)(=O)c3ccccc32)cc1Cl	5.3	15.1*	2.3	-2.0	4.1
CCN1C(=O)/C(=C\C(=O)c2cccs2)c2cc(Br)ccc21	-1.4	31.7*	3.6	10.1	6.1
Cc1cc(S(=O)(=O)N2CCCC2C(=O)N2CCOCC2)c(C)cc1Cl (configuration not stated)	-0.7	58.2*	6.9	-10.1	-3.0
Clc1ccc(/C=C\c2nccc3c2[nH]c2ccccc23)cc1	-84.3	19.9*	-186.2	11.2	-12.3

Screens (PubChem)
